Experimental data as given in PubChem BioAssay (EPA / NIEHS).
Records with an inconclusive call do not appear. Active and inactive are the calls of the source. The calls were made as follows, unless noted: active = hit-call score of the fitted dose curve at least 0.9, where 1 is the maximum; inactive = score below 0.9.

Columns and labels:
[1] = ATG_CRE_CIS: Attagene CIS-FACTORIAL HepG2 Assay for human cAMP Responsive Element (CRE) binding protein 3 (AID 2282926); details: HepG2 CRE cis-reporter, Attagene multiplexed mRNA; actives raise or lower the signal
Summary of the method: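 Human liver HepG2, transient MRTU transfection, 24 h compound exposure. Total RNA → oligo(dT) RT → PCR → 6-FAM primer extension → HpaI cut → CE. Activity called both directions vs DMSO.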

[2] = ATG_DR4_LXR_CIS: Attagene CIS-FACTORIAL HepG2 Assay for human Liver X Receptor (LXR), DR4 submotif (AID 2282929); details: HepG2 Attagene DR4 cis-reporter, mRNA transcription; actives raise or lower the signal
Summary of the method: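 Measures endogenous transcription factor activity via a DR4-driven reporter transcript in human HepG2 cells. Compounds incubated 24 h; mRNA quantified by RT-PCR and capillary electrophoresis, analysed as gain or loss of signal versus DMSO.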

[3] = ATG_AP_1_CIS: Attagene CIS-FACTORIAL HepG2 Assay for human Activator Protein 1 (AP-1) (AID 2282931); details: HepG2 Attagene cis-factorial AP-1 reporter mRNA; actives raise or lower the signal
Summary of the method: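 Bidirectional concentration-response fitting against DMSO controls. Underlying signal: reporter mRNA from cis-promoter constructs in transiently transfected HepG2, measured after 24 h by RT-PCR and capillary electrophoresis.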

[4] = ATG_Ets_CIS: Attagene CIS-FACTORIAL HepG2 Assay for human Erythroblast Transformation Specific (ETS) (AID 2282941); details: HepG2 ETS cis-reporter transcription, actives raise or lower the signal
Summary of the method: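 Human HepG2 hepatoma cells were transiently transfected with promoter-driven reporter constructs and treated for 24 hours. Reporter transcripts were quantified by RT-PCR with fluorescent primer extension; bidirectional curve fitting used DMSO as reference.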

[5] = molecular target: Hypoxia-inducible factor 1-alpha (Homo sapiens) (UniProt Q16665); assay: ATG_HIF1a_CIS: Attagene CIS-FACTORIAL HepG2 Assay for human Hypoxia Inducible Factor 1 (HIF1A) (AID 2282951); details: HepG2 Attagene cis-factorial HIF1a reporter transcription; actives raise or lower the signal
Summary of the method: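 In this multiplexed cell assay, HepG2 cells bearing transfected cis reporters are dosed for 24 h and reporter mRNA is read by RT-PCR plus capillary electrophoresis; signal increases and decreases are both scored against DMSO.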

[6] = molecular target: Heat shock factor protein 1 (Homo sapiens) (UniProt Q00613); assay: ATG_HSE_CIS: Attagene CIS-FACTORIAL HepG2 Assay for human Heat Shock Transcription Factor 1 (HSE) (AID 2282953); details: HepG2 HSE cis-reporter, Attagene RNA transcription; actives raise or lower the signal
Summary of the method: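 Endogenous transcription factor activity captured via cis-promoter reporter units transfected into HepG2; treatment lasted 24 h. Fluorescence intensity of reporter fragments analysed with bidirectional curve fitting, DMSO baseline.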

[7] = molecular target: Signal transducer and activator of transcription 3 (Homo sapiens) (UniProt P40763); assay: ATG_STAT3_CIS: Attagene CIS-FACTORIAL HepG2 Assay for human Signal Transducer and Activator of Transcription 3 (STAT3) (AID 2282963); details: HepG2, Attagene cis-factorial STAT3 reporter transcription; actives raise or lower the signal
Summary of the method: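 HepG2 cells transiently transfected with cis-element-driven multiple reporter transcription units; after 24 h chemical exposure, reporter mRNA measured by RT-PCR, 6-FAM primer-extension labelling, HpaI digestion and capillary electrophoresis. Bidirectional fitting versus DMSO baseline.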

[8] = ATG_TA_CIS: Attagene CIS-FACTORIAL HepG2 Assay for human TA Basal Promoter (AID 2282964); details: HepG2 Attagene CIS-factorial TA basal promoter reporter; actives raise or lower the signal
Summary of the method: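 Fluorescence from labelled RT-PCR reporter fragments, separated by capillary electrophoresis, gives the signal. Cells: HepG2 transiently carrying multiple reporter units, 24 h chemical dosing. Gain or loss relative to DMSO.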

[9] = ATG_TCF_b_cat_CIS: Attagene CIS-FACTORIAL HepG2 Assay for human T-Cell-Factor with beta-catenin (TCF/b-cat) (AID 2282965); details: HepG2 TCF/beta-catenin cis-reporter transcription, actives raise or lower the signal
Summary of the method: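 Using capillary electrophoresis as the read-out, labelled reporter cDNA fragments from transiently transfected HepG2 were sized and quantified. Exposure lasted 24 hours; activity in either direction was referenced to DMSO.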

[10] = ATG_TAL_CIS: Attagene CIS-FACTORIAL HepG2 Assay for human TAL Basal Promoter (AID 2282966); details: HepG2 Attagene cis-factorial TAL promoter reporter; actives raise or lower the signal;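 also: background control endpoint measuring basal TAL promoter reporter mRNA not a specific factor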
Summary of the method: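 Fluorescence of labelled reporter cDNA fragments, resolved by capillary electrophoresis, gave the readout. Human HepG2 liver cells carried transiently transfected cis-element reporter units and were treated for 24 hours; activity was fitted bidirectionally against DMSO.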

[11] = molecular target: X-box-binding protein 1 (Homo sapiens) (UniProt P17861); assay: ATG_Xbp1_CIS: Attagene CIS-FACTORIAL HepG2 Assay for human X-box Binding Protein 1 (XBP1) (AID 2282972); details: HepG2 XBP1 cis-element reporter, Attagene multiplex; actives raise or lower the signal
Summary of the method: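 Fluorescence-labelled cDNA fragments from reporter transcripts, separated by capillary electrophoresis, give the signal. Source: HepG2 cells transfected with promoter-driven reporter units, harvested 24 h post-dose. DMSO served as reference for bidirectional curve fitting.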

[12] = molecular target: Transcriptional activator Myb (Homo sapiens) (UniProt P10242); assay: ATG_Myb_CIS: Attagene CIS-FACTORIAL HepG2 Assay for human Myeloblastosis (Myb) Proto-Oncogene Transcription Factor (AID 2282986); details: HepG2 Attagene CIS-FACTORIAL Myb reporter transcription; actives raise or lower the signal
Summary of the method: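 Fluorescence signals from capillary electrophoresis of RT-PCR-amplified reporter cDNA give the read-out. Cells: HepG2 transfected with multiple cis-regulated reporter units. Exposure lasts 24 hours; DMSO defines baseline for gain or loss of signal.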

[13] = ATG_NFI_CIS: Attagene CIS-FACTORIAL HepG2 Assay for human Nuclear Factor I (NFI) (AID 2282989); details: HepG2 cis-regulatory reporter, NFI response element transcription; actives raise or lower the signal
Summary of the method: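 Cells: human liver HepG2, transiently transfected with promoter-regulated reporter transcription units. Exposure 24 h. Detection: fluorescent RT-PCR products separated by capillary electrophoresis, normalised to DMSO negative control.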

[14] = molecular target: Myc proto-oncogene protein (Homo sapiens) (UniProt P01106); assay: ATG_Myc_CIS: Attagene CIS-FACTORIAL HepG2 Assay for human Myelocytomatosis (Myc) Proto-Oncogene Transcription Factor (AID 2282990); details: HepG2, Attagene cis-reporter transcription factor activity; actives raise or lower the signal
Summary of the method: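 Multiplexed cis-reporter transcription in HepG2 cells after 24 h chemical treatment. Reporter mRNA measured by RT-PCR and capillary electrophoresis fluorescence; activity fitted bidirectionally against DMSO control.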

[15] = ATG_NRF2_ARE_CIS: Attagene CIS-FACTORIAL HepG2 Assay for human Nuclear Factor Erythroid 2 Related Factor 2 (NFR2) response to Antioxidant Response Elements (ARE) (AID 2282992); details: HepG2 Attagene ARE/NRF2 reporter, transcription factor activity; actives raise or lower the signal
Summary of the method: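 Multiplexed reporter mRNA profiling in HepG2 after a 24 h chemical exposure. Curves fitted in both directions relative to DMSO negative control.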

[16] = ATG_Oct_MLP_CIS: Attagene CIS-FACTORIAL HepG2 Assay for human Octamer-Binding Transcription Factor (Oct) (AID 2282993); details: HepG2 Attagene cis-factorial Oct reporter, mRNA; actives raise or lower the signal
Summary of the method: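 HepG2, transient MRTU transfection, cis promoter elements; 24 h dosing; RT-PCR/CE fluorescence read-out of reporter mRNA; fit both directions vs DMSO.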

[17] = molecular target: Cellular tumor antigen p53 (Homo sapiens) (UniProt P04637); assay: ATG_p53_CIS: Attagene CIS-FACTORIAL HepG2 Assay for human p53 Transcription Factor (AID 2282994); details: HepG2 p53 cis-element reporter, Attagene mRNA; actives raise or lower the signal
Summary of the method: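 Multiplexed reporter mRNA assay in human HepG2 liver cells; cis-regulated units report endogenous factor activity. Values come from bidirectional curve fitting against DMSO negative control after 24 h treatment.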

[18] = ATG_XTT_Cytotoxicity: Cytotoxicity Assessment in the Attagene TRANS-FACTORIAL HepG2 Assay (AID 2283584; active = hit-call score of the fitted dose curve at least 0.9, where 1 is the maximum)
Summary of the method: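 Cells: human HepG2, transiently transfected with MRTU reporter constructs. Exposure 24 h. Readout: XTT, cell number. Baseline/neg ctrl DMSO; loss-of-signal scored.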

[19] = molecular target: Paired box protein Pax-6 (Homo sapiens) (UniProt P26367); assay: ATG_Pax6_CIS: Attagene CIS-FACTORIAL HepG2 Assay for human Paired Box 6 (PAX6) (AID 2282956); details: HepG2 CIS-FACTORIAL PAX6 reporter transcription, RNA readout; actives raise or lower the signal
Summary of the method: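 Multiplexed cis-reporter HepG2 system; 24 h treatment; reporter mRNA read by RT-PCR/CE fluorescence; bidirectional fit vs DMSO.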

[20] = molecular target: Nuclear receptor subfamily 1 group I member 2 (Homo sapiens) (UniProt O75469); assay: ATG_PXR_TRANS: Attagene TRANS-FACTORIAL HepG2 Assay for human Pregnane X Receptor (PXR) (AID 2283008; active = hit-call score of the fitted dose curve at least 0.9, where 1 is the maximum)
Summary of the method: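 Measures mRNA induction of a GAL4-UAS-driven reporter in human HepG2 cells transiently expressing PXR fused to Gal4, following 24 h treatment. DMSO served as negative control and baseline.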

Measured: AC50

Sequence of Paired box protein Pax-6 (Homo sapiens) (P26367 whole entry, looked up): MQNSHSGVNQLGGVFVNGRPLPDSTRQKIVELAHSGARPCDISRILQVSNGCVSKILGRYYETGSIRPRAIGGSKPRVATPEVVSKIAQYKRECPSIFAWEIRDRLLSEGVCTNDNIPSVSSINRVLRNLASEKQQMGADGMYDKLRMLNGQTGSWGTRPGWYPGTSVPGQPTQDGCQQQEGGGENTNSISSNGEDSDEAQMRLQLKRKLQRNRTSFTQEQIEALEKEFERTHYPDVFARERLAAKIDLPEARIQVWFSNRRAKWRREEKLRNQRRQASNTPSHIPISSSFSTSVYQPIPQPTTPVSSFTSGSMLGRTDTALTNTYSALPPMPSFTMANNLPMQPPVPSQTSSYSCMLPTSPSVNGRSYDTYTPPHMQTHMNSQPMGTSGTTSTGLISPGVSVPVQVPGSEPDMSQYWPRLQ
Sequence of Transcriptional activator Myb (Homo sapiens) (P10242 whole entry, looked up): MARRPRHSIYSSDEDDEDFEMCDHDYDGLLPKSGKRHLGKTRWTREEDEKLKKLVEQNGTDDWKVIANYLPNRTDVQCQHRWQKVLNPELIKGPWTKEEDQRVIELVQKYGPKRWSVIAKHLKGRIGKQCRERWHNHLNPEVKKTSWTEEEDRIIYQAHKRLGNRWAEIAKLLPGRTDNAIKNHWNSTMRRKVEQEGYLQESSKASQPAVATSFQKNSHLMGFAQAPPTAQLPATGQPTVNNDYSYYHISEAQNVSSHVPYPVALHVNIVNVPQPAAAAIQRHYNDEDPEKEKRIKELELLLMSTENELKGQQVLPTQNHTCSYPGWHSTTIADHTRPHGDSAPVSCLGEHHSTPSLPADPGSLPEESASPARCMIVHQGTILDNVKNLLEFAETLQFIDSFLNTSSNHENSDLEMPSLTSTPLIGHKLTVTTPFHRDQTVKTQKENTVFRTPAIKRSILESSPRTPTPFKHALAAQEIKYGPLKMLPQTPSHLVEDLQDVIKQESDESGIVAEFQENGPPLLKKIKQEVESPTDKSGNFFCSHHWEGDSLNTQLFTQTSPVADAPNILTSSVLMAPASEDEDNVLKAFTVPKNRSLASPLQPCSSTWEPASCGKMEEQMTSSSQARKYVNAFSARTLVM
Sequence of Hypoxia-inducible factor 1-alpha (Homo sapiens) (Q16665 whole entry, looked up): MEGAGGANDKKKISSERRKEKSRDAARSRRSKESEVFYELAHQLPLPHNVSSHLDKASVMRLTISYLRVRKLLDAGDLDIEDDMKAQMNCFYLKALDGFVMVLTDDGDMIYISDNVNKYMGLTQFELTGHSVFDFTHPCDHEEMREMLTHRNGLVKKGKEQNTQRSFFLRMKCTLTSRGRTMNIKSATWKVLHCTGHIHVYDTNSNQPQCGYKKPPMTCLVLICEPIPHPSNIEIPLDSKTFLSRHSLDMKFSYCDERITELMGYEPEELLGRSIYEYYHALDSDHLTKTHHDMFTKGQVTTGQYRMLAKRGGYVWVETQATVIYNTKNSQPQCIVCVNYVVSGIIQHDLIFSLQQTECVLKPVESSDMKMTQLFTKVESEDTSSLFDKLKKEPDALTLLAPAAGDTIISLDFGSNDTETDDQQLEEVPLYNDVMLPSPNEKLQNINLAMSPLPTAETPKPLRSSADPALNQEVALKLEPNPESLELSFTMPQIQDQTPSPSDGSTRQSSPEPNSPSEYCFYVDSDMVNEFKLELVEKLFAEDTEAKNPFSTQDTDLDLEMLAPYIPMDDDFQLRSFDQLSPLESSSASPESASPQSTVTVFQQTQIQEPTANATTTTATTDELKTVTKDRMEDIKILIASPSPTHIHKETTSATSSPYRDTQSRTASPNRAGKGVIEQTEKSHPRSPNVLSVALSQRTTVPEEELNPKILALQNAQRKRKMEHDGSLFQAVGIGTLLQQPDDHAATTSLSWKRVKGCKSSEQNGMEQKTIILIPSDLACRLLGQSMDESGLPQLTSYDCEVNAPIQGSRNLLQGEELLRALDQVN
Sequence of Heat shock factor protein 1 (Homo sapiens) (Q00613 whole entry, looked up, the tested form may be a part): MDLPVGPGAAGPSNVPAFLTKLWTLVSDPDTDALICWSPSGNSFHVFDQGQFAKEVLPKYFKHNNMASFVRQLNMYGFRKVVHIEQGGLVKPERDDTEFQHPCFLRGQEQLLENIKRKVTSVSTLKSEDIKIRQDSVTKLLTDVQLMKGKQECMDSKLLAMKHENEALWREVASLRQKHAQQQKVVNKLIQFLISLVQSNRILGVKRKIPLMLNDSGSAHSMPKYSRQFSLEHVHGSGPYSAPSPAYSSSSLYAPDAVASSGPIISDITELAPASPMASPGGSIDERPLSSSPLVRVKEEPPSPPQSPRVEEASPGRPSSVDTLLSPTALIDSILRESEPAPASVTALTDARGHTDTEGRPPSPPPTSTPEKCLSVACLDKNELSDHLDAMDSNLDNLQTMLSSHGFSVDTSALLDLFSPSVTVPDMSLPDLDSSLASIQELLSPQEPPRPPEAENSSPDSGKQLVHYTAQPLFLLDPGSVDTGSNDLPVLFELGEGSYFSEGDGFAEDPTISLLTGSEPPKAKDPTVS
Sequence of Myc proto-oncogene protein (Homo sapiens) (P01106 whole entry, looked up): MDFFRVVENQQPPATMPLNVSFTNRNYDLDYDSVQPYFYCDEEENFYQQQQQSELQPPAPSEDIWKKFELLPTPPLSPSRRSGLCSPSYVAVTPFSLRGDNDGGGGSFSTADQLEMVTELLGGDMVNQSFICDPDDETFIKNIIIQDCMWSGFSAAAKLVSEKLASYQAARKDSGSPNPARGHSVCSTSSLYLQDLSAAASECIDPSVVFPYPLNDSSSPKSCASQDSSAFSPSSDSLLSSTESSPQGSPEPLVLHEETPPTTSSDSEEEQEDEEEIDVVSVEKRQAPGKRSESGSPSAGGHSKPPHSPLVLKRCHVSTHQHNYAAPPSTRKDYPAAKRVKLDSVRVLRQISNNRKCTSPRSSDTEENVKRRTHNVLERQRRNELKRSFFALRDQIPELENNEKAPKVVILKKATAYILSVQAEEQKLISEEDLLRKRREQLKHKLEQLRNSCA
Sequence of Cellular tumor antigen p53 (Homo sapiens) (P04637 whole entry, looked up): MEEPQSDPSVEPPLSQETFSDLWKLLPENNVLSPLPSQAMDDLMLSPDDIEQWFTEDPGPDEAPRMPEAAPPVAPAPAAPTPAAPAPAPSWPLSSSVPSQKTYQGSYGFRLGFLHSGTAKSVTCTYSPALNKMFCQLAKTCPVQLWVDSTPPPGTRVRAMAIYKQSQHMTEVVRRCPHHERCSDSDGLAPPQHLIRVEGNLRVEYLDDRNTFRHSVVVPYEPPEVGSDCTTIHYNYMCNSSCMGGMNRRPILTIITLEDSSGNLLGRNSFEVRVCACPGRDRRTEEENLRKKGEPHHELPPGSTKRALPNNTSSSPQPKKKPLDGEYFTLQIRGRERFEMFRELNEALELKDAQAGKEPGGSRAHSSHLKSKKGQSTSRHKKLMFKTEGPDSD
Sequence of Nuclear receptor subfamily 1 group I member 2 (Homo sapiens) (O75469 whole entry, looked up, the tested form may be a part): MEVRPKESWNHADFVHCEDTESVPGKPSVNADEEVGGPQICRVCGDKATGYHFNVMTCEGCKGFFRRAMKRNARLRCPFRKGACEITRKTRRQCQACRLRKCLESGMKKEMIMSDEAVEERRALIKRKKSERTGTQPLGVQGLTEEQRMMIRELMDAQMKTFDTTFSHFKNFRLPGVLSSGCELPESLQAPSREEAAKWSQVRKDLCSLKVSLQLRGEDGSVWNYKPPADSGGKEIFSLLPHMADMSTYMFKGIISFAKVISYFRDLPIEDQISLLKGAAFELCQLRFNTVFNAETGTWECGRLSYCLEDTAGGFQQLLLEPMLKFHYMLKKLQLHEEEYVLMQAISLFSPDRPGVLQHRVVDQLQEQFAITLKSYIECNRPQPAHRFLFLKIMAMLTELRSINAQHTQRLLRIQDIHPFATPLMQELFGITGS
Sequence of Signal transducer and activator of transcription 3 (Homo sapiens) (P40763 whole entry, looked up): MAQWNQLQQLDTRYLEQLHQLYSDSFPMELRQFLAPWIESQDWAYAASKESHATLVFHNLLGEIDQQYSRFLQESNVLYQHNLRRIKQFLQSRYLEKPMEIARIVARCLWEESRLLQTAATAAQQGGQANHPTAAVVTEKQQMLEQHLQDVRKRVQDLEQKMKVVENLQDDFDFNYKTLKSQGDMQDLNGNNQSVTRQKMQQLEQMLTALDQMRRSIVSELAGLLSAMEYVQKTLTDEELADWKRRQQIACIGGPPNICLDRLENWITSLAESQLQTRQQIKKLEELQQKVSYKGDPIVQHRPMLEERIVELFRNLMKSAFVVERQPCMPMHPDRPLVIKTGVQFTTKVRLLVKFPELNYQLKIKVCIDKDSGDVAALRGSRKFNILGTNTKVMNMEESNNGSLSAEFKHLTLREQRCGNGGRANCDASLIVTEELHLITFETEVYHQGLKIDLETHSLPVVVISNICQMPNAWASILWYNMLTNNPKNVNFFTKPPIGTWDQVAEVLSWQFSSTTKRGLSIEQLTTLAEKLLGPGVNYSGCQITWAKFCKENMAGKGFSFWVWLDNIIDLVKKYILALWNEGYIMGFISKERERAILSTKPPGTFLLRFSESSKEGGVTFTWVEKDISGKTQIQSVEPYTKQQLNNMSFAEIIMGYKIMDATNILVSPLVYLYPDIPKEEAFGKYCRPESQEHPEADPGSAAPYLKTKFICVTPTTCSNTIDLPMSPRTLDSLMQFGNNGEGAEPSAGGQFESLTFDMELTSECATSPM
Sequence of X-box-binding protein 1 (Homo sapiens) (P17861 whole entry, looked up, the tested form may be a part): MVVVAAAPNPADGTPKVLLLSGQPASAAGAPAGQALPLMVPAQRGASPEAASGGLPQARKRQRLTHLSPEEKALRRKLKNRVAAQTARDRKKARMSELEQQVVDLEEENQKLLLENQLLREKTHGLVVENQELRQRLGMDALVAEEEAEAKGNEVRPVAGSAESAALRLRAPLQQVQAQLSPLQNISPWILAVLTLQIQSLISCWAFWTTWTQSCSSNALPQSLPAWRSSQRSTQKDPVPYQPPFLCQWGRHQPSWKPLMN

C=CCOC(=O)C(=C)C
not listed: [19] | [20]
inactive: all other assays above

CC(C)CC(=O)O
not listed: [4] | [19] | [20]
inactive: all other assays above

CC(C)(C)NC(=O)[C@@H]1CN(Cc2cccnc2)CCN1C[C@@H](O)C[C@@H](Cc1ccccc1)C(=O)N[C@H]1c2ccccc2C[C@H]1O
not listed: [19] | [20]
inactive: all other assays above

CCCN[C@H]1CCc2nc(N)sc2C1
not listed: [18] | [20]
inactive: all other assays above

O=C(c1ccccc1)c1ccccc1O
active: [2] 162 µM | [7] 154 µM | [9] 129 µM | [13] 156 µM | [14] 135 µM | [20] 34.4 µM
not listed: [17]
inactive: all other assays above

CCCCCCCC#N
not listed: [17] | [19]
inactive: all other assays above

CCCCCCC1CCC(=O)O1 (stereo unspecified)
not listed: [15]
inactive: all other assays above

CN(C)c1ccc(C(c2ccccc2)c2ccc(N(C)C)cc2)cc1
active: [3] 100 µM | [20] 2.06 µM
not listed: [15]
inactive: all other assays above
